Source: PubChem
Rows were chosen to be rich in hits. Some 5.7% of all compounds tested hit in one or more screens of this group.
GRIN3A LBD mod: modulates the human NR3A ligand-binding domain. actives 2.5% (n = 340,000). AID 1259313. NR3A LBD differential scanning fluorimetry, Tm shift; 0% = protein alone, 100% = glycine-bound protein. Tm shift relative to glycine control, % at 25 µM;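 active = melting temperature shift of at least 10% of the positive control shift, at one fixed dose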
MPTP inh: permeability transition pore inhibition; inhibition, % at 10 µM; actives 1.4% (n = 360,000); AID 602449; isolated mouse mitochondria, Ca2+ swelling absorbance, 30 min;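 active = inhibition of 50% or more, scaled per plate between neutral and stimulator controls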
Myeloid diff MLP: myeloid differentiation induction | calls only at 10 µM | actives 1% (n = 360,000) | ER-HoxA9 myeloid progenitors, lysozyme-GFP differentiation, flow cytometry;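 active = normalized GFP-positive differentiation at or above the plate's own cutoff, the solvent-only control mean plus 3 SD; inconclusive = no clear call, values can overlap the other calls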;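 also: cells exposed to compound for four days before flow analysis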
rCAG binder: binds r(CAG) RNA repeats. r(CAG) RNA repeat, TO-PRO-1 dye displacement fluorescence. inhibition, % at 3 µM. actives 1.3% (n = 370,000);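 active = inhibition above the plate cutoff, the mean of all test compounds on that plate plus 3 SD, cut at about 35% in these data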;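 also: higher means more dye released from RNA so lower well fluorescence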
FAS TE block: blocks the thioesterase domain of human fatty acid synthase | recombinant FAS-TE, OMFH fluorogenic substrate, fluorescence endpoint | inhibition, % at 15 µM | P49327 | AID 602261 | actives 0.67% (n = 360,000);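 active = compounds whose normalised, plate-corrected inhibition of enzyme fluorescence in the single-dose primary screen is 50% or more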
Target sequence (P49327 whole entry, looked up, the tested form may be a part): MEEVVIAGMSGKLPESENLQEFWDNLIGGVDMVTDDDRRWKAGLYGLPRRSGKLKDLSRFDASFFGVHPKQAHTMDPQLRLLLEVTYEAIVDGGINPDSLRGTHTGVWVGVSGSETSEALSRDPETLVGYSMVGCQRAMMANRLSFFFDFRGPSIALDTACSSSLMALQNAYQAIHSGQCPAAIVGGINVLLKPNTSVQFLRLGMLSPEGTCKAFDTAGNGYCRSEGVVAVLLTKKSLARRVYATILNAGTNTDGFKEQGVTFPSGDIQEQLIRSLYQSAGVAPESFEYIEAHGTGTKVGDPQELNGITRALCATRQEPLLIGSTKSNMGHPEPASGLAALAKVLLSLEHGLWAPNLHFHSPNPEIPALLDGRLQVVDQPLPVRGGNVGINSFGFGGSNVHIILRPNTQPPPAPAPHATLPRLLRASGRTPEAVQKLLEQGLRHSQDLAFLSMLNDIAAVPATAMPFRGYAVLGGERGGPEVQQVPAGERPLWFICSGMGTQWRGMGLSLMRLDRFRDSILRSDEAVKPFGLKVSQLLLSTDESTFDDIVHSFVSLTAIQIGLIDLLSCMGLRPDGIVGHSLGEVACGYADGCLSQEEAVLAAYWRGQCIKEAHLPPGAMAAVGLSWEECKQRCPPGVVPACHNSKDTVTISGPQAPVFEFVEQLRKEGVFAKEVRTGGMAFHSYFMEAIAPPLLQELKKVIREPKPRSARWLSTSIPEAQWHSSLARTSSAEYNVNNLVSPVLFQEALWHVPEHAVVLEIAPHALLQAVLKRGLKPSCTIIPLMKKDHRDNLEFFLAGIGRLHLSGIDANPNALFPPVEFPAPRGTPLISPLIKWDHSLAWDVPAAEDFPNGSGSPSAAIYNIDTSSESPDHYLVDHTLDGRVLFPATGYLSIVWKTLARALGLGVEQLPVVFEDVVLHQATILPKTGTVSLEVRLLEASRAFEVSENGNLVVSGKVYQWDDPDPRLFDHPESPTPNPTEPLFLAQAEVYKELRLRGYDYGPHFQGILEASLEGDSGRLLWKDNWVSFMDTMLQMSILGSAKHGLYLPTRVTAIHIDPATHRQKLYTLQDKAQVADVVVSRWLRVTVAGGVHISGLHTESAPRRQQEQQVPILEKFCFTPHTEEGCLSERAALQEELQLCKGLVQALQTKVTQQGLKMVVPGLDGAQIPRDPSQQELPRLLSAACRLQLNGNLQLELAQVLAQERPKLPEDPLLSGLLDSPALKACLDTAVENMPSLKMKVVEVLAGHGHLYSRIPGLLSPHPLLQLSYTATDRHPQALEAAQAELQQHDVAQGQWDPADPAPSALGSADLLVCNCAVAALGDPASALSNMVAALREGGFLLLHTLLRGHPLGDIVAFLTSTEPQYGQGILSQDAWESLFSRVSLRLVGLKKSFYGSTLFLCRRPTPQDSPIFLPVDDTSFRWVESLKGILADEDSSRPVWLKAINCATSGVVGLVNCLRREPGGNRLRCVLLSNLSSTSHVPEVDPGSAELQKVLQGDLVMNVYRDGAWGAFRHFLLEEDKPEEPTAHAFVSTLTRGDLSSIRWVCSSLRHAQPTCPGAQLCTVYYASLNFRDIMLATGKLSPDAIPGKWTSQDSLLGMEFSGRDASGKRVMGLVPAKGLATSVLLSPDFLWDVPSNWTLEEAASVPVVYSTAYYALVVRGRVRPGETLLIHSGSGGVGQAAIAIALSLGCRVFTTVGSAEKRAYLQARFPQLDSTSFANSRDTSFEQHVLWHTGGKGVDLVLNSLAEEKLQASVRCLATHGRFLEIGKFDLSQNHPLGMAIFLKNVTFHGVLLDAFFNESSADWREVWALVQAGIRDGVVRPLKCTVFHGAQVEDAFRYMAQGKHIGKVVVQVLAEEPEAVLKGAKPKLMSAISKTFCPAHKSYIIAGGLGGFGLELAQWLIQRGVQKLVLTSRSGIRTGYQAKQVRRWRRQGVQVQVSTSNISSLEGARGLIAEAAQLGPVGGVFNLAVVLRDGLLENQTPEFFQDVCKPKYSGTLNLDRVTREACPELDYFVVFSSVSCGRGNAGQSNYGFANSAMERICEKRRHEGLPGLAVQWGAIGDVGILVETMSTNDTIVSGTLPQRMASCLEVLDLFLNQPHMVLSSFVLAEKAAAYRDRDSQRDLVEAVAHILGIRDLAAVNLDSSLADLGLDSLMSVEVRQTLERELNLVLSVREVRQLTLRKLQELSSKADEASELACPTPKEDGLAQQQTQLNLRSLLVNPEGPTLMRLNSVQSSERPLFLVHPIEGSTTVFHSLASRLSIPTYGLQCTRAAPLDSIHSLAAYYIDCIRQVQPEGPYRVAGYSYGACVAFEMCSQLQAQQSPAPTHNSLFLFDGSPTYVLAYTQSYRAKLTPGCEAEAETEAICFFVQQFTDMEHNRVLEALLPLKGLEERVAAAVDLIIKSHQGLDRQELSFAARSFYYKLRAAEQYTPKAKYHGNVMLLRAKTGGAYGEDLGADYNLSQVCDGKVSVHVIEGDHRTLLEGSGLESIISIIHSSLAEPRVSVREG
Rh123 counter: mitochondrial membrane potential, counter-screen; shares compounds with MPTP inh; isolated mitochondria, Rhodamine 123 fluorescence; inhibition, % at 10 µM; actives 78% (n = 5,000); AID 624504; in the data active = inhibition above about 22%
MPTP swell DR: MPTP inhibition, dose response swelling confirmation. actives 58% (n = 780). AID 651561. shares compounds with MPTP inh. IC50, µM. isolated mitochondria swelling, absorbance; in the data active = IC50 below about 20 µM
MPTP counter DR: active in counter-screen for permeability transition pore inhibitors; actives 49% (n = 780); isolated mitochondria counterscreen, fluorescence read-out; shares compounds with MPTP inh; IC50, µM; AID 651564; in the data active = IC50 below about 80 µM
A number is an active result; n = inactive; u = inconclusive; x = not tested or not shown; + = active, no number.

SMILES	GRIN3A LBD mod	MPTP inh	Myeloid diff MLP	rCAG binder	FAS TE block	Rh123 counter	others
COc1ccccc1-[n+]1c(C)cc(/C=C2\Sc3ccccc3N2C)cc1C	n	104.4	x	n	n	102.0
O=C(COC(=O)Cc1c(Cl)cccc1Cl)Nc1ccc(OC(F)(F)F)cc1	n	65.5	n	n	n	73.1
CN1CCN(CC(=O)N2c3ccccc3C(C)(c3ccccc3)CC2(C)C)CC1 (stereo not drawn)	n	74	n	x	n	n	MPTP swell DR=n;MPTP counter DR=n
COc1ccccc1NCc1cc(=O)oc2c(C)c(O)ccc12	n	n	n	n	n	x
O=C(NCCc1ccc(Cl)cc1)Nc1ccc(Cl)cc1	20	78	n	n	n	98
Cc1ccc2nc(SC(C)C(=O)Nc3cccc([N+](=O)[O-])c3)[nH]c2c1 (stereo not drawn)	n	59	n	n	n	85
O=C1CCC(OCc2ccccc2)CCN1[C@H](CSc1ccccc1)Cc1ccccc1 (stereo partly drawn)	x	n	n	n	n	x
CC[C@@H]1CC=C[C@H]2[C@H]1C(=O)N(Cc1ccccc1)[C@H]2c1ccoc1	n	n	n	x	n	x
FC(F)(F)c1ccc(NC(=S)NCc2ccccc2)cc1	n	97.4	n	n	n	94.6
COc1ccccc1CNC(=O)C[C@H]1CC[C@@H]2[C@H](COC[C@H](O)CN2Cc2ccc3c(c2)OCO3)O1	x	n	n	n	x	x
Cc1nn(C)c(C)c1NC(=O)Nc1cccc(C(F)(F)F)c1	n	72	n	n	n	54
Nc1nonc1C(=O)NCCNCc1cc(Br)ccc1OCc1ccccc1F	n	84	n	n	n	80
Nc1nc2c(ncn2[C@@H]2O[C@H](C(=O)N[C@@H](Cc3ccccc3)C(=O)NCC3CCCCC3)[C@@H](O)[C@H]2O)c(=O)[nH]1	x	x	x	n	x	x
O=[N+]([O-])c1ccc(-c2cnc(SC(c3ccccc3)c3ccccc3)[nH]2)cc1	26	90	n	n	n	76
Cc1nn(C)c(C)c1NC(=O)Nc1ccc(Cl)c(Cl)c1	n	102	n	n	n	88
CC(C)OC(=O)CC1=NC(=O)CS1	n	n	n	n	n	x
CCOC(=O)c1sc(NC(=O)CSc2nc(C)cc(C)n2)c(C#N)c1C	n	58	n	n	n	40
COc1ccccc1NS(=O)(=O)c1ccc(C)c(C(N)=O)c1	n	n	n	n	n	x
[O-][n+]1onc2c1CCc1c-2nn(-c2ccccc2Cl)[n+]1[O-]	n	n	x	n	n	x
CCCNC(=S)Nc1ccc(Oc2ccccc2)cc1	n	58	n	n	n	65
O=C(COC(=O)c1ccccc1NCCO)NCC1CCCCC1	n	n	n	n	n	x
COc1ccc(NC(=O)Nc2cccs2)cc1Cl	30	74	n	n	n	80
COc1cc(/C=C2\SC(=S)N(NC(=O)c3ccncc3)C2=O)ccc1O	n	n	n	n	n	x
Cc1cc(C)cc(N(C(=O)CNC(=O)c2cccs2)C(C(=O)NC2CCCC2)c2cccnc2)c1 (stereo not drawn)	n	n	n	n	n	x
O=c1cc(CSc2nnc(Nc3ccccc3)s2)nc2sccn12	n	n	n	n	n	x
SMILES	GRIN3A LBD mod	MPTP inh	Myeloid diff MLP	rCAG binder	FAS TE block	Rh123 counter	others
Cc1cccnc1NC(=O)Nc1cccc(Cl)c1	n	n	n	n	n	x
COc1ccc(CN2CCN(c3nc4ccccc4s3)CC2)cc1	n	n	n	n	n	x
COc1cc(/C=N/Nc2nc(=O)[nH]nc2C)cc([N+](=O)[O-])c1O	n	n	n	n	n	x
Cc1ccccc1OCCNC(=O)CSc1ccc(C(F)(F)F)cc1[N+](=O)[O-]	n	93	n	n	n	73
CCCCCCc1cc2cc(C(=O)Nc3ccccc3)c(=O)oc2cc1O	17	73	u	n	n	n
COc1ccccc1-c1nc(-c2ccc(C)nc2OC)no1	n	n	n	n	n	x
c1ccc(Nc2nc(NCc3ccco3)c3ccccc3n2)cc1	n	76	n	n	n	91
Cc1ccc(NC(N)=S)cc1	n	n	n	n	n	x
O=C(NCc1cccc(C(F)(F)F)c1)c1cccc(S(=O)(=O)NCc2ccccc2)c1	n	60	n	n	n	71
COc1cccc(CNCCNC(=O)c2nonc2N)c1	n	n	n	n	n	x
O=C(CSc1nnc(NC(=O)c2ccco2)s1)Nc1ccccc1	n	n	n	n	n	x
CC(NC(=S)Nc1ccc(S(=O)(=O)N2CCOCC2)cc1)C1CC2CCC1C2 (stereo not drawn)	n	93.3	n	n	n	92.4
CN1CCCCC(NC(=O)c2cccc(C(F)(F)F)c2)C1=O (stereo not drawn)	x	x	x	n	x	x
COc1cc(/C=C2\SC(=O)N(CCN)C2=O)ccc1OS(=O)(=O)c1cc(C)ccc1C	n	82	n	n	n	n	MPTP swell DR=7.5;MPTP counter DR=29
CCc1ccc(Cn2ncc3c(C(=O)O)cc(C)nc32)cc1	n	n	n	n	n	x
O=c1[nH]cnc2nn(C3OC(CO)C(O)C3O)nc12 (stereo not drawn)	x	x	x	n	x	x
CCc1ccc2oc(C(=O)NCc3ccncc3)c(C)c2c1	n	69	n	n	n	22
CC(=O)Nc1ccc(S(=O)(=O)Nc2nc3cc4c(cc3nc2Cl)OCCO4)cc1	n	n	n	n	n	x
O=C(NNC(=O)c1ccncc1)Nc1ccc(Br)cc1	14	87	n	n	n	102
CC[C@H](C)[C@@H](CN[C@H](C)CNC)NCCC(c1ccccc1)c1ccccc1	n	101.0	n	n	n	n	MPTP swell DR=3.81;MPTP counter DR=n
Cc1ccc(NS(=O)(=O)c2sc3ccc(Cl)cc3c2C)cc1	16	66	n	n	n	63
C/C(=N\N=C(c1ccccc1)c1ccccc1)c1ccco1	n	93	n	x	n	n
O=C(CSCc1ccccc1)Nc1cc([N+](=O)[O-])ccc1F	n	n	n	n	n	x
CCOP(=O)(OCC)C(NC(=O)Nc1ccc(Cl)c(Cl)c1)c1ccccc1 (stereo not drawn)	n	60	n	n	n	56
C=CCNC(=O)CN(C(=O)Cc1cccc(OC(F)(F)F)c1)c1cccc(Br)c1	x	x	x	n	x	x
Cc1ccccc1-c1nsc(SCC(=O)Nc2ccc3c(c2)OCO3)n1	n	84	n	n	n	66
